In the library only some 12% were active in any assay of this set; here they are far more common.
JMJD2A Tudor inh = blocks the human JMJD2A Tudor domain. AlphaScreen JMJD2A-Tudor / H3K4me3 peptide binding. Potency, µM (titrated, usually from 114 µM), without a hit: top-dose activity change, negative = inhibition, most hits filed as inhibitors. 390,000 compounds, 4.4% hits. AID 504339. O75164; also: % is scaled to controls: 0 for no effect and ±100 for the full control effect; nearly all actives have a fitted effect of over 50% in size
Sfp PPTase inh = Sfp phosphopantetheinyl transferase inhibition. Biochemical Sfp PPTase activity, qHTS. Potency, µM, inactives show largest response in the series, negative = inhibition, most hits filed as inhibitors. 310,000 compounds, 3.5% hits. AID 1490;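 also: the enzyme is Sfp with the accession as filed and its product quenches rhodamine fluorescence; 0% = enzyme reaction without inhibitor and -100% = no enzyme wells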
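Reaction rates are the 30-min fluorescence difference (ex 525, em 598 nm) in wells containing 15 nM Sfp, 5 uM rhodamine-CoA and 12.5 uM BHQ-2-YbbR at pH 7.6 with 10 mM MgCl2.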
HP1b binding inh = HP1-beta chromodomain-methylated histone interaction inhibition | P83916 | AlphaScreen HP1-beta / biotin-H3K9me3 peptide binding | Potency, µM (top dose mostly 114 µM), for inactives: at the top dose activity change, negative = inhibition, usual class: inhibitors | 390,000 compounds, 0.56% hits; also: nearly all actives have a fitted effect of over 70% in size
Target sequence (P83916 whole entry, looked up): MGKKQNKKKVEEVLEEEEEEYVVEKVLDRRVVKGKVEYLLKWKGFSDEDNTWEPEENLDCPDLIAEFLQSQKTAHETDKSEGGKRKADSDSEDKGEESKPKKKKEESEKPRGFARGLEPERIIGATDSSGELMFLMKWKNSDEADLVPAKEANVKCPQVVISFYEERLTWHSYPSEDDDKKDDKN
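AlphaScreen: HP1-beta (50 nM) preformed 30 min with biotin-H3(1-18)K9me3 peptide (50 nM) in PBS pH 7.4, 0.01% Tween-20. Compound added for 30 min at RT, then streptavidin donor/nickel chelate acceptor beads (10 ug/mL) for 30 min.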
G9a inh = G9a (human) methyltransferase inhibition; 350,000 compounds, 8.8% hits; Potency, µM (highest dose often 102 µM), inactives show at the top dose activity, negative = inhibition, most hits filed as inhibitors; G9a H3K9 monomethylation, AlphaScreen, 2 h; Q96KQ7; also: % is scaled to controls: 0 for no effect and ±100 for the full control effect; nearly all actives have a fitted effect of over 75% in size
Target sequence (Q96KQ7 913-1193 limits assumed): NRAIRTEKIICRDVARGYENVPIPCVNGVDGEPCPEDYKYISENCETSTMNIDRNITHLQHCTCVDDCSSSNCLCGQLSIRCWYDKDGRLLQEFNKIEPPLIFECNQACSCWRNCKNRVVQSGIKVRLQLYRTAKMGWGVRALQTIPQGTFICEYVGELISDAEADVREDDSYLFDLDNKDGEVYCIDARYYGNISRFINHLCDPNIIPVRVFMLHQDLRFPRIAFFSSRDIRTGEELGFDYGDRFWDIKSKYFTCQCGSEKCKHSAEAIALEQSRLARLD
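Using a bead-based AlphaScreen, monomethylated H3K9 product from 2 h room-temperature reactions (G9a 20 nM, peptide 500 nM, SAM 20 uM) was detected with 0.5 ug/mL rabbit anti-H3K9me1 antibody.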
L3MBTL1 block = inhibitors of human L3MBTL1 | 230,000 compounds, 0.66% hits | Q9Y468 | AlphaScreen L3MBTL1–H3K9me1 peptide binding | Potency, µM (series often up to 57.1 µM), without a hit: top-dose activity, negative = inhibition, most hits filed as inhibitors; also: % is scaled to controls: 0 for no effect and ±100 for the full control effect; nearly all actives have a fitted effect of over 60% in size
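L3MBTL1 50 nM + b-AHA-H3(1-15)K9me1 75 nM, 30 min RT; compound added, 30 min RT; streptavidin donor/Ni-chelate acceptor beads 10 ug/mL each final, 30 min RT dark; AlphaScreen read.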
BAZ2B block = BAZ2B (human) inhibition | AlphaScreen BAZ2B-H3K14Ac peptide displacement | Potency, µM (top dose mostly 114 µM), for the others: at the highest dose activity change, negative = inhibition, hits mostly inhibitors | 360,000 compounds, 4.4% hits; also: % is scaled to controls: 0 for no effect and ±100 for the full control effect; nearly all actives have a fitted effect of over 60% in size
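BAZ2B 50 nM plus b-H3(5-23)K14Ac 50 nM, PBS pH 7.4/0.01% Tween-20, 30 min RT; compound added (max 110 uM), 30 min RT; streptavidin donor/Ni-chelate acceptor beads 10 ug/mL final, 20 min dark; AlphaScreen read.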
The depositor's hits bear a star; u = inconclusive; x = no result given; [ ] = another dose, or the depositor's remark. Calls follow the shape of the dose curve; as a rule, active = well fitted curve in the direction sought with a large enough effect; inconclusive = small, poorly fitted or top-dose-only effect, or another doubt; inactive = no such curve, though single readings can be large; an effect the other way counts as inactive or inconclusive. Potency is read from the fitted curve at half-maximal effect.

SMILES | JMJD2A Tudor inh | Sfp PPTase inh | HP1b binding inh | G9a inh | L3MBTL1 block | BAZ2B block
Cc1cccc(CN2CCN(C(=O)c3cccc4ccccc34)CC2)c1 | 2.24µM* | -23.5% | u | 22.7%[0.501 µM] | -0.8%[2.29 µM] | 56.2µM*
COC(=O)CN1C(=O)N/C(=C/c2ccc(C)o2)C1=O | -28.5% | 22.4µM* | -15.8% | 25.1µM* | x | 2.3%
Cc1cc(/C=C(/C#N)c2nc3ccccc3[nH]2)c(C)n1-c1ccccc1C(=O)O | -35.4% | 17.8% | -15.4% | 31.6µM* | x | 50.1µM*
COc1cccc(/C=N/NC(=O)C(c2ccncc2)N2CCOCC2)c1 (stereo unspecified) | 1.3% | 6.2% | 50.0% | 29.1%[59 µM] | 13.2% | 1.5%
CN(C)S(=O)(=O)c1cccc(-n2sc3ccccc3c2=O)c1 | 14.1µM* | 1.58µM* | -12.3% | -127.9% | -0.4% | 4.47µM*
CCOc1ccc(OCC)c(NC(=O)CN2CCN(c3cccc(C)c3C)CC2)c1 | 1.58µM* | u | u | u | 5.6% | u
COc1ccc(CN2CCN(Cc3c[nH]c4ccccc34)CC2)cc1 | 0.794µM* | 50.1µM* | 35.5µM* | u | x | 20µM*
Cc1cccc(N2CCN(S(=O)(=O)c3cc(Cl)ccc3Cl)CC2)c1C | 4.5% | x | 32.5% | 2.8%[59 µM] | x | -2.5%
CCC1CCCCN1c1nc(-c2cccc(OC)c2O)nc2ccccc12 (stereo unspecified) | u | -8.1% | -24.9% | 39.8µM* | u | u
COc1ccc(-c2nnn3c2nc(NCCc2ccc(OC)c(OC)c2)c2ccccc23)cc1 | -1.7% | x | 54.1% | -1.2%[59 µM] | x | 0.8%
Cc1ccc(Sc2c(C)nn(C(=O)COc3ccccc3)c2C)cc1 | 124.2% | x | 96.1% | 69.4%[59 µM] | x | 108.3%
COc1ccc(CNc2nc(-c3ccc4c(c3)OCO4)nc3ccccc23)c(OC)c1 | x | u | x | -4.1%[0.501 µM] | x | x
CCOc1ccc(-n2c(-c3ccco3)n[nH]c2=S)cc1 | 5.62µM* | 50.1µM* | u | 3.16µM* | -5.3% | u
COC(=O)c1ccc(N=NN2CCOCC2)cc1 | -1.9% | 19.4% | 9.9% | 2.8%[59 µM] | -6.5% | -5.6%
CCN(CC(=O)NCc1ccc(Cl)cc1)S(=O)(=O)c1ccc(NC(C)=O)cc1 | -13.9% | 15.8% | 1.4% | -2.4% | 6.2% | x
c1coc(CNc2ncnc3c2[nH]c2ccccc23)c1 | u | x | -2.6% | x | x | x
CN(C)c1ccc(S(=O)(=O)N2CCCCC2)cc1NC(=O)CCNC(=O)c1ccccc1Cl | -14.9% | x | 21.4% | x | x | x
CN(C)CCCN(C(=O)c1ccc(C(=O)c2ccccc2)cc1)c1nc2cc3c(cc2s1)OCO3 | 50.1µM* | -20.2% | u | u | x | 44.7µM*
O=C(Cc1c(Cl)cccc1Cl)OCc1ccccn1 | 14.7% | 13.0% | 16.7% | 10.5% | x | 2.2%
O=c1c(-c2ccccc2)nc2cnc(Oc3ccccc3)nc2n1Cc1cccs1 | x | 16.0% | x | 1.3%[12.7 µM] | x | x
CCN(CC)CCN(C(=O)C1=COCCO1)c1nc2cc3c(cc2s1)OCO3 | -10.5% | 3.2% | 37.2% | 0.2%[59 µM] | x | -27.0%
COc1ccc(-c2nc(-c3ccccc3)c(-c3ccc(O)cc3)[nH]2)cc1 | 28.2µM* | x | u | u | x | 35.5µM*
COc1ccccc1OCCN1C(=O)S/C(=C\c2ccco2)C1=O | -31.2% | -25.2% | -31.7% | u | -14.3% | u
CSc1nnc(Nc2ccccc2C)s1 | -10.7% | 16.7% | 28.8% | 28.2µM* | x | 0.9%
CCOc1cc(N2CCOCC2)c(OCC)cc1NC(=O)CN1CCC(Cc2ccccc2)CC1 | 22.4µM* | -4.5% | 25.1µM* | 50.1µM* | -7.9% | 31.6µM*
CC12CCC(=O)N1C(C(=O)Nc1nc(-c3ccc(F)cc3)cs1)CS2 (stereo unspecified) | -14.3% | x | -0.2% | -3.0%[59 µM] | -3.1% | -6.1%
CNS(=O)(=O)c1ccc(NC(=O)c2ccoc2C)cc1 | 3.0%[11.4 µM] | 24.0% | 28.6% | -33.5% | -7.3% | -21.5%

High-throughput results as filed in PubChem.
